The target in assay [1] is T1, Aspartate--tRNA(Asp/Asn) ligase (Mycobacterium tuberculosis (strain ATCC 25618 / H37Rv)) (UniProt P9WFW3). Further: in the data most compounds retested in dose-response had high values.
T1 sequence (whole entry): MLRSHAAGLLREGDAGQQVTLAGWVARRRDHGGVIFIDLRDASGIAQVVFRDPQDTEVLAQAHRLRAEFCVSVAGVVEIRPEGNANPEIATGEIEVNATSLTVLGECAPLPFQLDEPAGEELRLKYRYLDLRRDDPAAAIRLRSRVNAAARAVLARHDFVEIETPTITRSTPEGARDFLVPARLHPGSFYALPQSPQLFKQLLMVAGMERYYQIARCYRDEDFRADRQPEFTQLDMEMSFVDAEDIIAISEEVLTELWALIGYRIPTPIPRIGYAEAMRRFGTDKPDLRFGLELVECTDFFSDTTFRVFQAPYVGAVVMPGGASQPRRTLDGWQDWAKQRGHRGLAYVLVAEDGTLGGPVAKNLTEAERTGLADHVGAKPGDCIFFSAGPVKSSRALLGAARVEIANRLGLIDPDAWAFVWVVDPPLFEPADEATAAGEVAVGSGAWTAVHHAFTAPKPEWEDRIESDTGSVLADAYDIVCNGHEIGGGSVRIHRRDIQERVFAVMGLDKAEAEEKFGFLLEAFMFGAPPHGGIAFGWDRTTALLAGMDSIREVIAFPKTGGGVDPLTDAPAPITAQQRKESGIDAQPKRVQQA
As to the kind of experiment: Assay for Asp RNA synthetase-1 from Mycobacterium tuberculosis. It is filed as functional. Also noted: scale not given: direction of the effect not stated beside the values. To be noted: 30 µM.

Assay [2] deals with Shiga toxin 2 (Escherichia coli O157:H7) (UniProt P09385+P09386). Briefly: E. coli 0.157:H7 Shiga Toxin SOP - stx2 screening assay. Format: functional. Conditions: 30 µM. The arrangement: scale not given: direction of the effect not stated beside the values.

Each structure is given as a SMILES string.

Consider `COc1ccc(CN2CCCCC2CNC(=O)OC(C)(C)C)cc1F` (centres undefined), for which the Percent Effect is -1.76% in assay [1] and 6.58% in assay [2].

As to `COCc1ncc(CN2CCC(Oc3ccccc3OC)CC2)cn1`, the Percent Effect in assay [1] was 0.276%; in assay [2], -1.31%.

As for `CC(CNC(=O)Nc1cn[nH]c1)N1CCc2ccccc2C1` (centres undefined), the Percent Effect was -0.721% in assay [1] and 21.5% in assay [2].

Consider `CC(NC(=O)CCc1cccs1)c1nnc2n1CCC2` (centres undefined), for which the Percent Effect in assay [1] was -0.379%; in assay [2], 3.4%.

As to `CC(C)n1ccnc1CN1CCCN(C(=O)c2cc(Cl)c[nH]2)CC1`, the values for the Percent Effect in assay [1] and in assay [2] were 3.35% and -53.1%, respectively.

In the case of `Cc1cccc(C2(NC(=O)CCN3C(=O)CCC3=O)CCCC2)c1`, the Percent Effect was -6.14% in assay [1] and 10.2% in assay [2].

For `CC1=N[C@@]2(CC[C@@H]3CN(CC(=O)N(C)C)C[C@@H]32)C(=O)N1CC(C)C`, the Percent Effect in assay [1] was -0.203%; in assay [2], -75.1%.

Turning to `COCCc1noc(CN2CCCCC2Cn2cc(C)cn2)n1` (centres undefined), the Percent Effect in assay [1] was -2.46%; in assay [2], 9.7%.

Consider `COc1ccc(CN2CC[C@H]3[C@H]2CCN3C(=O)c2cnn(C)c2)cc1`, for which the values for the Percent Effect in assay [1] and in assay [2] were -0.229% and -7.37%, respectively.

Consider `CC(C)c1nc(C2CCCN2Cc2ccno2)no1` (centres undefined), for which the values for the Percent Effect in assay [1] and in assay [2] were 1.46% and 1.7%, respectively.

`NC(=O)c1ccc2c(c1)nc1n2CCN(Cc2ccccc2)C1`: the Percent Effect is 3.29% in assay [1] and -9.11% in assay [2].

In the case of `O=C(c1cccc(CNS(=O)(=O)c2ccccc2F)c1)N1CCCC1`, the Percent Effect in assay [1] is 5.13%; in assay [2], 22.1%.

On to `CN(Cc1ccsc1)C(=O)CS(=O)(=O)Cc1ccc(Cl)c(Cl)c1`, for which the Percent Effect in assay [1] came out at 3.95%; in assay [2] it was 41.2%.

Regarding `CC(C)CC(=O)N1CC[C@@H]2[C@H](CC1)N(S(C)(=O)=O)CCS2(=O)=O`, the Percent Effect in assay [1] was -2.04%; in assay [2] it was -14.8%.

On to `CCCNC(=O)N1CCN(Cc2cc(C)no2)CC1`, for which the Percent Effect in assay [1] is -0.393%; in assay [2], 17.7%.

As for `Cc1ccc(OCC(=O)NCc2ccccc2F)nc1`, the Percent Effect in assay [1] is -0.524%; in assay [2], -8.96%.

Regarding `CN(Cc1ccccc1)CC(O)Cn1cnc2ccccc2c1=O` (centres undefined), the values for the Percent Effect in assay [1] and in assay [2] were -0.611% and -4.12%, respectively.

Regarding `CCc1cccc(N2CCC(NC(=O)c3ccc(=O)[nH]n3)CC2)c1`, the Percent Effect was 3.83% in assay [1] and -1.12% in assay [2].

Consider `CC(=O)N1CCC2(CC1)CC(Oc1ccccc1)CO2` (centres undefined), for which the Percent Effect in assay [1] is -1.48%; in assay [2], -19.5%.

For `Cc1ccc(-c2nc(CN3CCOC(Cn4cccn4)C3)cs2)o1` (centres undefined), the values for the Percent Effect in assay [1] and in assay [2] were -1.71% and -9.02%, respectively.

As to `CC(NC(=O)NCCCn1ccnc1)c1ccc2c(c1)CCC(=O)N2` (centres undefined), the Percent Effect in assay [1] was -3.85%; in assay [2], -22.9%.

Turning to `CN(C)CC(=O)N1CCC2(CCN(Cc3ccccn3)C2=O)C1` (centres undefined), the Percent Effect in assay [1] is -3.07%; in assay [2], 9.53%.

On to `O=C(CCCc1nc2ccccc2[nH]1)N1CCCC(n2cccn2)C1` (centres undefined), for which the values for the Percent Effect in assay [1] and in assay [2] were 0.834% and 3.01%, respectively.

`O=C(CC1CC1)NCc1cn2c(n1)CN(CC1CC1)CC2`: the figures for the Percent Effect in assay [1] and in assay [2] were 4.87% and -4.42%, respectively.

As to `COCc1nc2cc(NCc3ccc(C)o3)ccc2o1`, the Percent Effect in assay [1] is 25.1%; in assay [2], -21.1%.

Turning to `CN(C(=O)CCNC(=O)NC1CCCCC1)c1ccccc1`, the figures for the Percent Effect in assay [1] and in assay [2] were -1.38% and 4.9%, respectively.

For the compound `O=C(c1cc(F)ccc1F)C1CCN(C(=O)c2cccnc2O)CC1`, the figures for the Percent Effect in assay [1] and in assay [2] were -2.36% and 27.8%, respectively.

As for `Cc1cnn(C2CCCN(C(=O)Cc3ccc(-n4cccn4)cc3)C2)c1` (centres undefined), the results for the Percent Effect in assay [1] and in assay [2] were -4.37% and 4.84%, respectively.

Take `CNC(=O)COc1ccccc1CNC1CCc2ncnn2C1` (centres undefined): the Percent Effect is -0.833% in assay [1] and -29.9% in assay [2].

Consider `CCn1nc2c(cc1=O)CN(Cc1nc(-c3ccccn3)no1)CC2`, for which the Percent Effect is 29% in assay [1] and -43.5% in assay [2].

Consider `CN(Cc1ccsc1)C(=O)c1cccc(NS(C)(=O)=O)c1`, for which the Percent Effect in assay [1] is -4.16%; in assay [2] it was -32.9%.

On to `Cc1noc(C)c1CC(=O)OCC(=O)N1CCc2sccc2C1`, for which the values for the Percent Effect in assay [1] and in assay [2] were 6.42% and -7.79%, respectively.

On to `Cc1ccc(-c2nnc(SCC(=O)O)n2-c2ccc(C)cc2)cc1`, for which the Percent Effect in assay [1] was 0.544%; in assay [2], -4.96%.

As to `c1cnc(-c2cnc(N3CCSCC3)nc2C2CCCO2)cn1` (centres undefined), the Percent Effect in assay [1] is 6.48%; in assay [2], 13.6%.

In the case of `Cc1ccc(N2CCCN(C(=O)c3cc(Cl)c[nH]3)CC2)nn1`, the Percent Effect was -1.03% in assay [1] and -26.5% in assay [2].

`Cn1ccc(CN2CCCC2c2ccc3c(c2)OCCCO3)cc1=O` (centres undefined): the Percent Effect in assay [1] was -1.54%; in assay [2] it was -60%.

`Fc1cccc(Oc2ccc(CNCC3CNc4ccnn4C3)cn2)c1` (centres undefined): the Percent Effect in assay [1] is -6.37%; in assay [2] it was -101%.

In the case of `CN(Cc1cn2c(n1)CN(CC1CC1)CC2)Cc1ccco1`, the Percent Effect is 3.75% in assay [1] and -1.46% in assay [2].

Turning to `N#Cc1ccccc1CN1CCCCC1Cn1cncn1` (centres undefined), the Percent Effect in assay [1] worked out at 0.359%; in assay [2], 25%.

Consider `Cc1cc(-c2nnn(CCNS(C)(=O)=O)n2)ccc1F`, for which the Percent Effect was -2.07% in assay [1] and -10.6% in assay [2].

As to `CCc1ncc2c(n1)CN(Cc1nnc(C)o1)CC2`, the Percent Effect is -4.37% in assay [1] and -16.2% in assay [2].

Consider `CC(C)CS(=O)(=O)CC(=O)N(C)Cc1ccc(OC(F)F)cc1`, for which the Percent Effect was -0.457% in assay [1] and 4.95% in assay [2].

With `CCS(=O)(=O)NC(C(=O)NC)c1ccc(F)c(F)c1` (centres undefined), the figures for the Percent Effect in assay [1] and in assay [2] were -0.436% and 10.3%, respectively.

Take `CN(C)CC1CSCCCN1C(=O)Nc1ccc(C(C)(C)C)cc1` (centres undefined): the Percent Effect stood at 0.656% in assay [1] and 11.6% in assay [2].

For the compound `O=C(CN1CCCC(O)C1)NC(=O)NCc1cccs1` (centres undefined), the results for the Percent Effect in assay [1] and in assay [2] were -0.0898% and -13.2%, respectively.

As for `Cc1cccc(N2CCN(CCNC(=O)c3ccnn3C)CC2)c1`, the Percent Effect is 5.62% in assay [1] and -28.1% in assay [2].

For the compound `Cc1cc(CN2CCN(C(=O)c3sccc3C(C)C)CC2)no1`, the Percent Effect in assay [1] is 0.346%; in assay [2], 7.17%.

Take `Cc1ncsc1C(=O)NCc1cccs1`: the values for the Percent Effect in assay [1] and in assay [2] were -1.72% and 1.3%, respectively.

As for `Cc1cncc(C2CCCN(C(=O)c3cccn3C)C2)n1` (centres undefined), the Percent Effect in assay [1] was 1.84%; in assay [2] it was -12.2%.

On to `CN(CC1(O)CCCN(c2ccccn2)C1)C(=O)Cc1ccsc1` (centres undefined), for which the Percent Effect in assay [1] is 1.53%; in assay [2], 13.7%.

Take `O=C(c1cccc(OC2CCCC2)c1)N1CCCC(n2cncn2)C1` (centres undefined): the Percent Effect in assay [1] was -0.0372%; in assay [2], 16.8%.

Regarding `CN(C)CC1CN(Cc2ccc3c(c2)OCO3)Cc2nccn2C1` (centres undefined), the Percent Effect turned out to be 9.35% in assay [1] and 4.74% in assay [2].

The values are drawn from ChEMBL document CHEMBL3988442, “University of Dundee, Small-Polar-MMV Screening Library” (2021).
